# Reference: PubChem BioAssay (EPA / NIEHS)
# Activity calls are given as the source filed them. The calls were made as follows: active = hit-call score of the fitted dose curve at least 0.9, where 1 is the maximum; inactive = score below 0.9.
# Columns and labels:
# Conditions in all cases: mRNA level, 48 h; actives raise or lower the signal
# [1] = read-out: Insulin-like growth factor-binding protein 1 (IGFBP1), IGFBP1 (gene 3484); assay: LTEA_HepaRG_IGFBP1: Life Technologies and Expression Analysis (LTEA) Assay for Insulin-like growth factor-binding protein 1 (IGFBP1) using HepaRG (AID 2283508)
# In short: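 HepaRG, 48 h, 8 conc. (max 100 uM, half-log), duplicates, 0.5% DMSO. Readout: TaqMan qRT-PCR, ACTB/GAPDH/POLR2A normalisation. Fit: bidirectional vs DMSO.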
# [2] = read-out: Interleukin 6 (IL6), IL6 (gene 3569); assay: LTEA_HepaRG_IL6: Life Technologies and Expression Analysis (LTEA) Assay for Interleukin 6 (IL6) using HepaRG (AID 2283509)
# In short: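 Changes in IL6 mRNA, up or down relative to 0.5% DMSO controls, were derived from concentration-response curves in human HepaRG cells treated for 48 h at up to 100 uM, with ACTB, GAPDH and POLR2A as normalizers.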
# [3] = read-out: Interleukin 6 Receptor (IL6R), IL6R (gene 3570); assay: LTEA_HepaRG_IL6R: Life Technologies and Expression Analysis (LTEA) Assay for Interleukin 6 Receptor (IL6R) using HepaRG (AID 2283510)
# In short: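 Cells were thawed, plated and cultured 48 h, then medium was changed to serum-free induction medium. Chemicals were added in duplicate (100 uM top, half-log steps, 0.5% DMSO) for 48 h. Lysates were analyzed by qRT-PCR for IL6R expression.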
# [4] = read-out: Potassium channel subfamily K member 1 (KCNK1), KCNK1 (gene 3775); assay: LTEA_HepaRG_KCNK1: Life Technologies and Expression Analysis (LTEA) Assay for Potassium channel subfamily K member 1 (KCNK1) using HepaRG (AID 2283511)
# In short: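 Human HepaRG cultures receive test chemicals for 48 h in 0.5% DMSO, top concentration 100 uM with half-log dilutions. Induction or suppression of KCNK1 mRNA relative to DMSO is derived by bidirectional fitting of qRT-PCR data.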
# [5] = read-out: Keratin 19 (KRT19), KRT19 (gene 3880); assay: LTEA_HepaRG_KRT19: Life Technologies and Expression Analysis (LTEA) Assay for Keratin 19 (KRT19) using HepaRG (AID 2283512)
# In short: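 Readout is qRT-PCR of KRT19 mRNA, normalized to ACTB, GAPDH and POLR2A, from HepaRG cells treated 48 h with eight-point half-log dilutions topping at 100 uM. Activity in either direction is scored relative to 0.5% DMSO vehicle.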
# [6] = read-out: JUN Transcription Factor, JUN (gene 3725); assay: LTEA_HepaRG_JUN: Life Technologies and Expression Analysis (LTEA) Assay for JUN Transcription Factor using HepaRG (AID 2283513)
# In short: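 Read-out is JUN transcript level by TaqMan qRT-PCR, normalized to ACTB, GAPDH and POLR2A, after 48 h chemical treatment of HepaRG cells. Concentration-response spanned eight half-log points up to 100 uM in 0.5% DMSO.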
# [7] = read-out: Lipase C (LIPC), LIPC (gene 3990); assay: LTEA_HepaRG_LIPC: Life Technologies and Expression Analysis (LTEA) Assay for Lipase C (LIPC) using HepaRG (AID 2283514)
# In short: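 In this multiplexed gene-expression screen, human HepaRG cultures received test chemicals for 48 h across eight concentrations with 100 uM highest, in duplicate. Values reflect LIPC mRNA induction or suppression versus DMSO vehicle, from normalized qRT-PCR.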
# [8] = read-out: Lipoprotein lipase (LPL), LPL (gene 4023); assay: LTEA_HepaRG_LPL: Life Technologies and Expression Analysis (LTEA) Assay for Lipoprotein lipase (LPL) using HepaRG (AID 2283515)
# In short: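 Concentration-response testing used half-log steps from 100 uM in 0.5% DMSO on human HepaRG cells, 48 h, duplicate wells. Phenobarbital 1 mM served as induction control; LPL mRNA was normalized to ACTB, GAPDH, POLR2A.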
# [9] = read-out: matrix metalloproteinase-10 (MMP10), MMP10 (gene 4319); assay: LTEA_HepaRG_MMP10: Life Technologies and Expression Analysis (LTEA) Assay for matrix metalloproteinase-10 (MMP10) using HepaRG (AID 2283517)
# In short: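 In differentiated HepaRG cultures kept in 0.5% DMSO, test chemicals act for 48 h over an eight-point range with a top dose of 100 uM. Expression is then quantified by TaqMan RT-PCR against ACTB, GAPDH and POLR2A.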
# [10] = read-out: MicroRNA 122 (MIR122), gene 406906; assay: LTEA_HepaRG_MIR122: Life Technologies and Expression Analysis (LTEA) Assay for MicroRNA 122 (MIR122) using HepaRG (AID 2283516); also: the transcript read is the microRNA miR-122
# In short: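 Human liver HepaRG cultures receive test chemicals for 48 h at eight half-log concentrations from 100 uM. Expression is quantified by qRT-PCR with ACTB/GAPDH/POLR2A normalization and fitted bidirectionally against 0.5% DMSO.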
SMILES,outcome [1],outcome [2],outcome [3],outcome [4],outcome [5],outcome [6],outcome [7],outcome [8],outcome [9],AC50 [1],AC50 [2],AC50 [5],AC50 [7],AC50 [8],outcome [10],AC50 [4],AC50 [9]
c1ccc(OP(Oc2ccccc2)Oc2ccccc2)cc1,inactive,inactive,inactive,inactive,inactive,inactive,inactive,inactive,inactive,,,,,,,,
[N-]=[N+]=[N-],,,inactive,inactive,,inactive,,,inactive,86.4 µM (active),93.6 µM (active),64.8 µM (active),81.1 µM (active),72.3 µM (active),,,
CCOP(=S)(OCC)SCSCC,inactive,inactive,inactive,inactive,inactive,inactive,inactive,inactive,inactive,,,,,,inactive,,
CN(C)C(=O)Cl,inactive,inactive,inactive,inactive,inactive,inactive,inactive,inactive,inactive,,,,,,,,
CCCCN(CCCC)SN(C)C(=O)Oc1cccc2c1OC(C)(C)C2,inactive,inactive,inactive,inactive,inactive,inactive,inactive,inactive,inactive,,,,,,,,
c1nc[nH]n1,inactive,inactive,inactive,,inactive,inactive,inactive,inactive,,,,,,,,0.116 µM (active),15.8 µM (active)
O=C(O)C(Cl)Cl,inactive,inactive,inactive,inactive,inactive,inactive,inactive,inactive,inactive,,,,,,,,
O=[N+]([O-])c1ccc(Cl)c(Cl)c1,inactive,inactive,inactive,inactive,inactive,inactive,inactive,inactive,inactive,,,,,,,,
ClC1=C(Cl)C2(Cl)C3C(Cl)C(Cl)CC3C1(Cl)C2(Cl)Cl (configuration not stated),inactive,inactive,inactive,inactive,inactive,inactive,,inactive,inactive,,,,43.7 µM (active),,,,
O=[N+]([O-])c1ccccc1,inactive,inactive,inactive,inactive,inactive,inactive,inactive,inactive,inactive,,,,,,,,
CC(Cc1ccc(OCC(=O)O)cc1)NCC(O)c1csc(C(F)(F)F)n1 (configuration not stated),inactive,inactive,inactive,inactive,,inactive,inactive,inactive,inactive,,,0.138 µM (active),,,,,
Nc1cc2c3c(c1)C(c1ccccc1)=N[C@@H](NC(=O)c1cccnc1)C(=O)N3CC2,inactive,inactive,inactive,inactive,inactive,inactive,inactive,inactive,inactive,,,,,,,,
ClC(Cl)(Cl)c1ccccc1,inactive,inactive,inactive,inactive,inactive,inactive,inactive,inactive,inactive,,,,,,,,
Cc1ccc([N+](=O)[O-])cc1C,inactive,inactive,inactive,inactive,inactive,inactive,inactive,inactive,inactive,,,,,,inactive,,
CCOc1ccc(C(C)(C)COCc2cccc(Oc3ccccc3)c2)cc1,inactive,inactive,inactive,inactive,inactive,inactive,inactive,inactive,inactive,,,,,,inactive,,
ClC(Cl)c1ccccc1,inactive,inactive,inactive,inactive,inactive,inactive,inactive,inactive,inactive,,,,,,,,
O=P(Oc1ccccc1)(Oc1ccccc1)Oc1ccccc1,,inactive,inactive,inactive,,inactive,inactive,inactive,inactive,37.8 µM (active),,0.981 µM (active),,,,,
CCC1(c2ccccc2)C(=O)N=C(O)NC1=O (configuration not stated),inactive,inactive,inactive,inactive,inactive,inactive,inactive,inactive,inactive,,,,,,,,
CCCCc1ccccc1,inactive,inactive,inactive,inactive,inactive,inactive,inactive,inactive,inactive,,,,,,,,
CCCCN(CCCC)N=O,inactive,inactive,inactive,inactive,inactive,inactive,inactive,inactive,inactive,,,,,,,,
Cc1ccc(N)cc1N,inactive,inactive,inactive,inactive,inactive,inactive,inactive,inactive,inactive,,,,,,,,
